Source: PubChem BioAssay
A selection: hits, their analogues and other compounds. The true share with any hit is near 21%.
Cycloheximide cs – affects cycloheximide protein synthesis inhibition readout, counter-screen | cell reporter, cycloheximide protein synthesis inhibition counterscreen | max response, % | hit rate 12% among 300,000; in the data active = max response mostly above about 13%, no sharp cut-off; inactive = mostly below about 14%; note: read at 38.3 µM for the half of the compounds with a filed dose; 0% is about no effect
AMA1 RON2 block – AMA1-RON2 (P. falciparum) interaction inhibition; Potency, µM (titrated, usually from 58.2 µM), for the others: at the highest dose activity change, negative = inhibition, hits mostly inhibitors; AlphaScreen AMA1-biotinylated RON2 peptide binding; AID 720542; hit rate 0.2% among 360,000;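 note: potency is the fitted concentration of half-maximal effect; 0% = vehicle wells and -100% = peptide control; nearly all actives have a fitted effect of over 45% in size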
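AMA1 (3D7) with his tag at 25 nM final met compounds first, then biotinylated RON2 peptide at 25 nM; detection used donor plus acceptor beads, 10 µg/mL apiece, read by AlphaScreen after 30 min at room temperature.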
Pf growth 96h – inhibits malaria parasite growth, 96 h. Potency, µM (top dose mostly 28.7 µM), without a hit: top-dose activity change, negative = inhibition, actives largely listed as inhibitors. P. falciparum luciferase reporter growth, 96 h. hit rate 6.9% among 320,000; note: potency is the fitted concentration of half-maximal effect; % is set by controls: 0 for no effect and ±100 for the full control effect
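Two parasite generations (96 h, 37 C, 5% CO2) of compound exposure in infected erythrocytes (0.05% parasitemia, 2% hematocrit). Luciferase-reporter P. falciparum; decreased luminescence indicates inhibited growth, aimed at apicoplast-acting delayed death.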
Shiga inhibitor – inhibitors of Shiga toxin in Vero cells; Vero cells, Shiga toxin protein synthesis inhibition reporter; inhibition, % at 38.7 µM; hit rate 9.2% among 290,000; AID 2315; in the data active = inhibition mostly above about 28%, no sharp cut-off; inactive = mostly below about 43%; note: 0% is about no effect
HCV inh – HCV inhibition. Huh7.5.1 HCVcc-Cre infection, luciferase reporter, 44 h. Potency, µM (titrated, usually from 41.8 µM), for the others: top-dose activity change, negative = inhibition, usual class: inhibitors. hit rate 3.4% among 340,000. AID 651820; note: potency is the fitted concentration of half-maximal effect; % is set by controls: 0 for no effect and ±100 for the full control effect
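Compounds are dispensed onto cells plated 4 h earlier at 1,000 per well, with HCVcc-Cre virus (about 0.5 moi) added next. Following 44 h of culture, luminescent signal is measured for 15 sec after 15 min with substrate at room temperature.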
Pf growth 48h – P. falciparum growth inhibition at 48 hours (one generation). Potency, µM (series often up to 28.7 µM), for inactives: top-dose activity change, negative = inhibition, hits mostly inhibitors. P. falciparum luciferase growth in erythrocytes, 48 h. AID 504832. hit rate 5.9% among 310,000; note: potency is the fitted concentration of half-maximal effect; % is set by controls: 0 for no effect and ±100 for the full control effect
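A one-generation exposure of luciferase-tagged malaria parasites in RPMI 1640/Albumax erythrocyte culture, 37 C and 5% CO2. Inhibition is inferred from decreased luminescence after adding detection reagent.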
* hit, by the source's call; ? = inconclusive; . = no result shown; [ ] = another dose, or the depositor's remark. Unless noted, calls come from the whole dose curve; as a rule, active = well fitted curve in the direction sought with a large enough effect; inconclusive = small, poorly fitted or top-dose-only effect, or another doubt; inactive = no such curve, though single readings can be large; an effect the other way counts as inactive or inconclusive.

SMILES	Cycloheximide cs	AMA1 RON2 block	Pf growth 96h	Shiga inhibitor	HCV inh	Pf growth 48h
Cc1c(Cl)cccc1Nc1nc(N)nc(CSCCO)n1	15	5%	.	32	17%	15%
O=C(Nc1cccc(F)c1)Nc1ccc2c(c1)OCO2	59*	0%	47%	85*	-10%	94%
COc1ccc(C(C(=O)NCc2ccccc2)N(C(=O)c2snc(C(N)=O)c2N)c2ccccc2OC)cc1 (stereo unspecified)	-6	?	-15%	-6	?	5.2µM*
COc1ccccc1/C=C1\CCCC2=C1Nc1nnnn1C2c1ccccc1OC (stereo unspecified)	-3	-7%	-20%	8	?	?
CN(C)CC/C=C1\c2cc(F)ccc2CSc2ccccc21	-2	-2%	?	-5	?	13µM*
COc1cccc(C2=NOC(C(=O)Nc3cccnc3)C2)c1 (stereo unspecified)	-3	3%	31%	32	-16%	16%
O=C(COc1ccc(-c2ccccc2)cc1)NNC(=O)NC1CCCCC1	-1	24%	20%	-4	4%	?
Oc1cccc(/C=N/N=C/c2cccc(O)c2O)c1O	30*	66%	?	18	-7%	13µM*
O=C(O)C(=O)Nc1nc(-c2ccc3c(c2)OCCO3)cs1	14*	45%	21%	26*	19%	38%
COc1ccc(S(=O)(=O)N(C)C)cc1NC(=O)CCNC(=O)c1ccco1	-10	15%	16%	-3	7%	0%
CCOC(=O)c1c(C)[nH]c(C)c1S(=O)(=O)N(C)CC(=O)Nc1cc(C)ccc1OC	-1	-5%	-26%	-3	5%	?
O=C(O)Cc1cc(F)c(S(=O)(=O)N2CCN(S(=O)(=O)c3ccc4c(c3)OCCO4)CC2)cc1F	-7	.	.	-5	.	.
COC(=O)CC(=O)CSc1nc2c(cc1C#N)CCCCC2	46*	18%	.	105*	13%	99%
O=C(CCc1nnc2ccc(NCc3ccco3)nn12)N1CCN(c2ccccc2F)CC1	-12	-3%	9.3µM*	2	-5%	-5%
CCn1c([N+](=O)[O-])nc2c1c(=O)[nH]c(=O)n2C	11	10%	?	18	11µM*	-3%
COc1cc(-c2c(-c3cccc(C)c3)oc3ccccc23)cc(OC)c1OC	0	-12%	9.3µM*	3	?	?
CCC(C(=O)C(C)C(O)C(C)CCc1ccc(C)c(O)c1C(=O)O)C1OC(CC)(C2CC[C@@](O)(CC)C(C)O2)CC1C (stereo partly specified)	.	.	0.38µM*	.	.	0.38µM*
CCC1=[N+](CC(=O)c2ccc(C)cc2)CCn2cccc21	24*	-17%	-2%	48	9%	?
Cc1ccc(CN2C(=O)CSCC2(C)C(=O)Nc2c(C)cccc2C)cc1 (stereo unspecified)	.	-7%	.	.	.	.
O=c1cc(-c2ccccc2)nc2nc(-c3ccccc3)[nH]n12	12	0%	?	11	8%	28%
COc1ccc(CCNC(=O)c2cc3c(=O)n4ccccc4nc3n(CCN3CCOCC3)c2=N)cc1	-2	2%	?	19	?	?
CCCCN(C(=O)c1ccc2c(c1)S(=O)(=O)N=C1CCCCCN12)c1c(N)n(CCCC)c(=O)[nH]c1=O	.	6%	5%	.	-10%	-2%
Cc1cccn2cc(-c3ccc(Cl)cc3)nc12	45*	-3%	388%	62*	-10%	16%
O=C(C1=C[C@H](c2ccc3c(c2)OCO3)C[C@H](OCc2ccc(CO)cc2)O1)N1CCN(Cc2ccc3c(c2)OCO3)CC1	-4	?	13µM*	-16	35µM*	4.1µM*
CN(CC(O)COc1c(F)cc(Br)cc1F)C1CCCCC1 (stereo unspecified)	-4	2%	36%	11	-14%	9.3µM*
SMILES	Cycloheximide cs	AMA1 RON2 block	Pf growth 96h	Shiga inhibitor	HCV inh	Pf growth 48h
CC(C)(C)OC(=O)N1CCCN(C(=O)Nc2ccccc2)CC1	-2	1%	48%	9	10%	-5%
COc1ccc(-c2csc(-c3[nH]cnc3N)n2)cc1	28*	113%	?	86*	3%	-26%
CCC1CCCCN1C(=O)c1cc(COc2ccc(-n3cncn3)cc2)on1 (stereo unspecified)	-4	-4%	1%	12	32µM*	25%
S=C(NCCC1=CCCCC1)NCc1ccco1	23*	1%	28%	47*	-18%	18%
CC(=O)Nc1nc2n(n1)C(c1ccccc1)C=C(c1ccccc1)N2 (stereo unspecified)	-4	29%	5.2µM*	-14	17%	-5%
O=C(Nc1ccc2c(c1)OCCO2)C(C1CC1)N1CCN(c2ccc(C(F)(F)F)cn2)CC1 (stereo unspecified)	.	-21%	.	.	.	.
Cc1ccc(C2(C)NC(=O)N(CC(=O)Nc3cc(S(=O)(=O)N(C)C)ccc3C)C2=O)cc1 (stereo unspecified)	-2	0%	6%	-15	-21%	-1%
CN(Cc1cccc(Cl)c1Cl)c1ccc(S(=O)(=O)N2CCCCC2)cc1[N+](=O)[O-]	-1	?	?	-8	11µM*	-18%
Cc1cc(C)c(C#N)c(Nc2cccc(C)c2C)n1	1	3%	?	-7	-10%	-6%
O=C1NC2=C(C(=O)OC2)C(c2ccc(OC(F)(F)F)cc2)N1 (stereo unspecified)	-2	8%	0%	6	34%	-2%
Cc1ccc(S(=O)(=O)N2[C@@H](CO)CO[C@H]2CC(=O)c2cccs2)cc1	.	2%	.	.	.	.
COc1cc(OCc2ccccc2)c(OC)c(OCc2ccccc2)c1	.	30%	.	.	10µM*	.
O=C1C(Cl)=C(NCCc2ccccc2)C(=O)c2ccccc21	.	13µM*	.	.	?	.
CCOc1ccc(C(=O)O/N=C(\N)c2ccccn2)cc1	-12	32%	0%	-20	-4%	-90%
O=C(NC(=S)NC1C2CC3CC(C2)CC1C3)c1ccccc1 (stereo unspecified)	18*	14%	10µM*	49*	-21%	32%
COc1ccc(C(=O)N2CCc3[nH]nc(-c4ccccc4)c3C2)cc1	23	0%	-22%	-4	11µM*	-30%
Cc1nc2ccc(NS(=O)(=O)c3ccc(Br)cc3)cc2s1	.	-14%	?	.	?	-7%
CCCCn1c(N)c(N(CCOC)C(=O)C2CCN(S(=O)(=O)c3ccc(C)cc3)CC2)c(=O)[nH]c1=O	.	-5%	-11%	.	?	9%
Cc1cc(C)cc(NC(=O)COc2coc(CN3CCc4ccccc43)cc2=O)c1	.	-15%	?	.	?	?
CN(C)C(CNC(=O)CCc1nc2ccccc2s1)c1ccccc1 (stereo unspecified)	5	18%	4%	-3	3%	24%
CCOc1ccc2nc(NC(=O)Cc3cccs3)sc2c1	40*	-4%	.	84*	?	98%
Cc1noc(C)c1CSCC(=O)Nc1cc(S(=O)(=O)N2CCCCC2)ccc1OC(C)C	.	4%	?	.	?	13µM*
